Experimental data as given in the supplement of paper PMC8728848.
This is one part of a sample in which the strongest signals are shown more often than they occur.

What was measured:
Experiment in all cases: glycan array binding signal (z-score within array); higher = stronger binding
Settings in all cases: glycan notation: IUPAC condensed, linker removed
[1] = target: Fuc(a1-2)Gal(b1-3)GalNAc(b1-3)Gal(a1-4)Gal(b1-4)Glc
Outline: (§1)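 From the Consortium for Functional Glycomics database, 3228 arrays were curated, keeping only those whose protein sequence was available. Binding is given as a within-array Z-score averaged across arrays sharing a protein sequence and across linkers. Negative Z-scores can be read as non-binding.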

[2] = target: Fuc(a1-2)Gal(b1-3)[Fuc(a1-4)]GlcNAc
Outline: as §1

[3] = target: Fuc(a1-2)Gal(b1-4)[Fuc(a1-3)]GlcNAc
Outline: as §1

[4] = target: Fuc(a1-2)Gal(b1-4)[Fuc(a1-3)]GlcNAc(b1-2)Man(a1-3)[Fuc(a1-2)Gal(b1-4)[Fuc(a1-3)]GlcNAc(b1-2)Man(a1-6)]Man(b1-4)GlcNAc(b1-4)[Fuc(a1-6)]GlcNAc
Outline: as §1

[5] = target: Fuc(a1-2)Gal(b1-4)[Fuc(a1-3)]GlcNAc(b1-3)Gal(b1-4)[Fuc(a1-3)]GlcNAc
Outline: as §1

[6] = target: Fuc(a1-2)Gal(b1-4)[Fuc(a1-3)]GlcNAc(b1-3)Gal(b1-4)[Fuc(a1-3)]GlcNAc(b1-3)Gal(b1-4)[Fuc(a1-3)]GlcNAc
Outline: as §1

[7] = target: Fuc(a1-2)[Gal(a1-3)]Gal(b1-3)GlcNAc
Outline: as §1

[8] = target: Fuc(a1-2)[Gal(a1-3)]Gal(b1-4)Glc
Outline: as §1

[9] = target: Fuc(a1-2)[Gal(a1-3)]Gal(b1-4)GlcNAc
Outline: as §1

[10] = target: Fuc(a1-2)[Gal(a1-3)]Gal(b1-4)GlcNAc(b1-2)Man(a1-3)[Fuc(a1-2)[Gal(a1-3)]Gal(b1-4)GlcNAc(b1-2)Man(a1-6)]Man(b1-4)GlcNAc(b1-4)GlcNAc
Outline: as §1

[11] = target: Fuc(a1-2)[Gal(a1-3)]Gal(b1-4)[Fuc(a1-3)]GlcNAc
Outline: as §1

[12] = target: Fuc(a1-2)[GalNAc(a1-3)]Gal(b1-3)GalNAc(b1-3)Gal(a1-4)Gal(b1-4)Glc
Outline: as §1

[13] = target: Fuc(a1-2)[GalNAc(a1-3)]Gal(b1-4)GlcNAc(b1-2)Man
Outline: as §1

[14] = target: Fuc(a1-2)[GalNAc(a1-3)]Gal(b1-4)GlcNAc(b1-3)Gal(b1-4)GlcNAc
Outline: as §1

Fuc(a1-4)GlcNAc = target: Fuc(a1-4)GlcNAc
Outline: as §1

Fuc(b1-3)GlcNAc = target: Fuc(b1-3)GlcNAc
Outline: as §1

[15] = target: Gal(a1-3)Gal(b1-3)GlcNAc(b1-6)GalNAc
Outline: as §1

Gal(a1-3)Gal(b1-4)Glc = target: Gal(a1-3)Gal(b1-4)Glc
Outline: as §1

Gal(a1-3)Gal(b1-4)GlcNAc = target: Gal(a1-3)Gal(b1-4)GlcNAc
Outline: as §1

[16] = target: Gal(a1-3)Gal(b1-4)[Fuc(a1-3)]GlcNAc
Outline: as §1

[17] = target: Gal(a1-4)Gal(b1-4)GlcNAc(b1-2)Man(a1-3)[Gal(a1-4)Gal(b1-4)GlcNAc(b1-2)Man(a1-6)]Man(b1-4)GlcNAc(b1-4)GlcNAc
Outline: as §1

[18] = target: Gal(b1-3)[Neu5Ac(b2-6)]GalNAc
Outline: as §1

Gal(b1-4)Gal = target: Gal(b1-4)Gal
Outline: as §1

[19] = target: Gal(b1-4)GlcNAc(b1-2)Man(a1-3)Man(b1-4)GlcNAc(b1-4)GlcNAc
Outline: as §1

[20] = target: Gal(b1-4)GlcNAc(b1-3)Gal(b1-4)GlcNAc(b1-3)Gal(b1-4)GlcNAc(b1-3)Gal(b1-4)GlcNAc(b1-3)Gal(b1-4)GlcNAc(b1-2)Man(a1-3)[Gal(b1-4)GlcNAc(b1-3)Gal(b1-4)GlcNAc(b1-3)Gal(b1-4)GlcNAc(b1-3)Gal(b1-4)GlcNAc(b1-3)Gal(b1-4)GlcNAc(b1-2)Man(a1-6)]Man(b1-4)GlcNAc(b1-4)[Fuc(a1-6)]GlcNAc
Outline: as §1

[21] = target: Gal(b1-4)GlcNAc(b1-3)[GlcNAc(b1-6)]Gal(b1-4)GlcNAc
Outline: as §1

[22] = target: Gal(b1-4)GlcNAc(b1-6)GalNAc
Outline: as §1

GalNAc(b1-3)Gal = target: GalNAc(b1-3)Gal
Outline: as §1

GalNAc(b1-6)GalNAc = target: GalNAc(b1-6)GalNAc
Outline: as §1

Glc(a1-6)Glc(a1-6)Glc = target: Glc(a1-6)Glc(a1-6)Glc
Outline: as §1

[23] = target: GlcNAc(a1-4)Gal(b1-4)GalNAc
Outline: as §1

[24] = target: GlcNAc(b1-3)Gal(b1-4)GlcNAc(b1-2)Man(a1-3)[GlcNAc(b1-3)Gal(b1-4)GlcNAc(b1-2)Man(a1-6)]Man(b1-4)GlcNAc(b1-4)GlcNAc
Outline: as §1

[25] = target: GlcNAc(b1-4)Gal(b1-4)GlcNAc
Outline: as §1

[26] = target: GlcNAc(b1-4)GlcNAc(b1-4)GlcNAc
Outline: as §1

Kdn(a2-3)Gal(b1-4)GlcNAc = target: Kdn(a2-3)Gal(b1-4)GlcNAc
Outline: as §1

[27] = target: Man(a1-3)[Man(a1-6)]Man(a1-6)[Man(a1-3)]Man
Outline: as §1

[28] = target: Neu5Ac(a2-3)Gal(b1-3)GalNAc(b1-3)Gal(a1-4)Gal(b1-4)Glc
Outline: as §1

[29] = target: Neu5Ac(a2-3)Gal(b1-3)GlcNAc6S
Outline: as §1

[30] = target: Neu5Ac(a2-3)Gal(b1-3)[Neu5Ac(a2-6)]GalNAc
Outline: as §1

[31] = target: Neu5Ac(a2-3)Gal(b1-4)GlcNAc(b1-2)Man(a1-3)[GlcNAc(b1-4)][Neu5Ac(a2-3)Gal(b1-4)GlcNAc(b1-2)Man(a1-6)]Man(b1-4)GlcNAc(b1-4)GlcNAc
Outline: as §1

[32] = target: Neu5Ac(a2-3)Gal(b1-4)GlcNAc(b1-3)Gal(b1-4)GlcNAc
Outline: as §1

[33] = target: Neu5Ac(a2-3)Gal(b1-4)GlcNAc(b1-6)[Gal(b1-3)]GalNAc
Outline: as §1

[34] = target: Neu5Ac(a2-3)Gal(b1-4)GlcNAc(b1-6)[Neu5Ac(a2-3)Gal(b1-3)]GalNAc
Outline: as §1

[35] = target: Neu5Ac(a2-3)[GalNAc(b1-4)]Gal(b1-4)Glc
Outline: as §1

[36] = target: Neu5Ac(a2-3)[Neu5Ac(a2-6)]GalNAc
Outline: as §1

[37] = target: Neu5Ac(a2-6)Gal(b1-4)GlcNAc(b1-2)[Neu5Ac(a2-6)Gal(b1-4)GlcNAc(b1-4)]Man(a1-3)[GlcNAc(b1-4)][Neu5Ac(a2-6)Gal(b1-4)GlcNAc(b1-4)Man(a1-6)]Man(b1-4)GlcNAc(b1-4)GlcNAc
Outline: as §1

[38] = target: Neu5Ac(a2-6)Gal(b1-4)GlcNAc(b1-6)GalNAc
Outline: as §1

[39] = target: Neu5Gc(a2-8)Neu5Ac(a2-3)Gal(b1-4)GlcNAc
Outline: as §1

B1: PLU (Photorhabdus luminiscence) (protein)
chain: HHHHHHENLYFQSSIVFASIDPRSNPLQTSSQNYVDIPGLKLDVSKYSNSPCLTALITLNIPTPYASGNNFPGGNFAIVTDQGEQLAYGGFTYSSKIPENSGRMPFTLVARYSLASNVSTIKAQWSNIRGSTVHIDSYASISAVIQCNQLV
- glycan array binding signal (z-score) [1]: -0.183
- glycan array binding signal (z-score) [2]: 5.25
- glycan array binding signal (z-score) [3]: 3.55
- glycan array binding signal (z-score) [4]: 0.621
- glycan array binding signal (z-score) [5]: 3.58
- glycan array binding signal (z-score) [6]: 5.21
- glycan array binding signal (z-score) [7]: 4.43
- glycan array binding signal (z-score) [8]: 3.43
- glycan array binding signal (z-score) [9]: 3.83
- glycan array binding signal (z-score) [10]: 3.78
- glycan array binding signal (z-score) [11]: 5.59
- glycan array binding signal (z-score) [12]: -0.33
- glycan array binding signal (z-score) [13]: 3.66
- glycan array binding signal (z-score) [14]: 11.7
- glycan array binding signal (z-score) (Fuc(a1-4)GlcNAc): 0.546
- glycan array binding signal (z-score) (Fuc(b1-3)GlcNAc): -0.329
- glycan array binding signal (z-score) [15]: -0.253
- glycan array binding signal (z-score) (Gal(a1-3)Gal(b1-4)Glc): -0.284
- glycan array binding signal (z-score) (Gal(a1-3)Gal(b1-4)GlcNAc): -0.298
- glycan array binding signal (z-score) [16]: -0.21
- glycan array binding signal (z-score) [17]: -0.137
- glycan array binding signal (z-score) [18]: -0.298
- glycan array binding signal (z-score) (Gal(b1-4)Gal): -0.25
- glycan array binding signal (z-score) [19]: -0.227
- glycan array binding signal (z-score) [20]: -0.211
- glycan array binding signal (z-score) [21]: -0.329
- glycan array binding signal (z-score) [22]: -0.243
- glycan array binding signal (z-score) (GalNAc(b1-3)Gal): -0.24
- glycan array binding signal (z-score) (GalNAc(b1-6)GalNAc): -0.216
- glycan array binding signal (z-score) (Glc(a1-6)Glc(a1-6)Glc): -0.299
- glycan array binding signal (z-score) [23]: -0.301
- glycan array binding signal (z-score) [24]: -0.212
- glycan array binding signal (z-score) [25]: -0.134
- glycan array binding signal (z-score) [26]: -0.336
- glycan array binding signal (z-score) (Kdn(a2-3)Gal(b1-4)GlcNAc): -0.224
- glycan array binding signal (z-score) [27]: -0.093
- glycan array binding signal (z-score) [28]: -0.254
- glycan array binding signal (z-score) [29]: -0.277
- glycan array binding signal (z-score) [30]: -0.203
- glycan array binding signal (z-score) [31]: -0.251
- glycan array binding signal (z-score) [32]: -0.256
- glycan array binding signal (z-score) [33]: -0.144
- glycan array binding signal (z-score) [34]: -0.34
- glycan array binding signal (z-score) [35]: -0.324
- glycan array binding signal (z-score) [36]: -0.281
- glycan array binding signal (z-score) [37]: -0.267
- glycan array binding signal (z-score) [38]: -0.292
- glycan array binding signal (z-score) [39]: -0.285
